From PubChem
A selection: hits, their analogues and other compounds. The true share with any hit is near 3.1%.
HSF-1 act: HSF-1 activators, primary screen, NIH3T3-HGL cells, MG132 stress, luminescence, single point | NIH3T3-HGL HSF-1 luciferase reporter, 8 h; 100% = twice DMSO control signal | activation, % at 9 µM | 1.7% of 300,000 active | AID 504408, 2011;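 active = mean replicate activation of at least 50% with a set share of replicates each reaching 50%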
HSF1 inhib: HSF1 inhibitors in luciferase reporter cells, primary screen, cell-based, NIH3T3, luminescence; 0.77% of 300,000 active; NIH3T3-HGL HSE-luciferase, MG132-induced, luminescence 8 h; active compounds read low; activity change, negative = inhibition, % at 7.5 µM (by protocol); AID 2098, 2009;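 active = more than half of replicate wells show activity change below -50%, luminescence cut by over half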;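 also: luciferase reports HSF-1 transcriptional activity via heat shock element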
HSP90 inh: HSP90 inhibitors, primary screen, cell lysate, luminescence; Rabbit reticulocyte lysate, luciferase refolding luminescence, 3 h; 0.91% of 290,000 active; AID 1789, 2009; Heat shock protein HSP 90 (rabbit reticulocyte lysate; luciferase refolding); inhibition, % at 5.6 µM;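 active = inhibition above the screen-wide mean plus 3 SD, computed separately per campaign, cut at about 16% in these data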;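 also: inhibitors lower the luminescence because luciferase stays unfolded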
ARNT-TACC3 inh: disruptors of ARNT/TACC3 protein interaction, primary screen, biochemical, AlphaScreen, single concentration | Transforming acidic coiled-coil-containing protein 3 (Homo sapiens), Q9Y6A5 | AlphaScreen His-ARNT PAS-B/GST-TACC3 binding, luminescence; TACC3 fragment carries E629A point mutation | inhibition, % at 9.99 µM | 0.66% of 390,000 active | AID 623870, 2012;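 active = mean inhibition of replicates at least 50% and at least half of replicates each reaching 50%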
HIF act: HIF pathway transcriptional activators, primary screen, cell-based, U2OS HRE-luciferase, luminescence; U2OS HRE-luciferase reporter; normalized: DMSO 0%, desferrioxamine 100%; activation, % at 7.5 µM (by protocol); 0.32% of 300,000 active;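 active = mean activation of at least 10% of the iron chelator positive control signal, with at least half of replicates also reaching 10%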
Large screens that a line does not name were inactive.

CN1CCN(CCc2nc3cc(NC(=O)COc4ccccc4)ccc3n2C)CC1	none
COc1cc2c(cc1NC(=O)C(C)Sc1ccc(NC(C)=O)cc1)oc1ccccc12 (configuration not stated)	HSF1 inhib -60
Clc1ccc2nc(N3CCN(c4ccccc4)CC3)sc2c1	HSF-1 act inconclusive
Cc1ccnc(SCc2cn3c(C)cc(C)nc3n2)n1	none
CCOC(=O)c1c(NCC2CCCO2)c2ccccc2[nH]c1=O (configuration not stated)	none
CN1C(=O)c2cc(NC(=O)NC3CCCC3)ccc2OC[C@H]2O[C@H](CC(=O)NCC3CC3)CC[C@H]21	none (no result: HSF-1 act, HSF1 inhib, HSP90 inh, HIF act)
CCCC(=O)Nc1ccc2c(c1)C(=O)N(C)C[C@@H](OC)[C@@H](C)CN(CCC(F)(F)F)[C@@H](C)CO2	none (no result: HSF-1 act, HSF1 inhib, HSP90 inh, HIF act)
COc1ccc(CCNc2nc(-c3ccccn3)cs2)cc1OC	ARNT-TACC3 inh 65
Cc1cc(/C=C(/C#N)c2cccc(F)c2)c(C)n1-c1cccnc1	none (no result: HSF-1 act, HSF1 inhib)
N#CC1=C(N)Oc2cc(N)ccc2C1c1ccc(Cl)cc1 (configuration not stated)	none
CCOC(=O)c1c(S(=O)(=O)NCc2ccc(C)o2)c(C)n(C)c1C	HIF act 69.5 (no result: ARNT-TACC3 inh)
Brc1ccc(OCCCOc2cccc3cccnc23)cc1	HSF-1 act 56
N/C(=N\OC(=O)C(c1ccccc1)c1ccccc1)c1cccnc1	HIF act 72
O=C(CSc1ccc2nnc(-c3ccccn3)n2n1)Nc1ccc2c(c1)OCO2	ARNT-TACC3 inh 51
Nc1nc(CCl)nc(Nc2ccc3ccccc3c2)n1	HSF-1 act 111
O=C(Nc1nc(-c2nc3ccccc3s2)cs1)C1CC1	HSF-1 act 67.3
COc1ccc(C(C(=O)NC2CCCC2)N(Cc2ccccc2)C(=O)c2snc(C(N)=O)c2N)cc1OC (configuration not stated)	HSF-1 act 52
O=C(Nc1ccc2c(c1)[C@@H]1C[C@@H](CC(=O)N3CCOCC3)O[C@@H](CO)[C@@H]1O2)C1CCC1	none (no result: HSF-1 act, HSF1 inhib, HSP90 inh, HIF act)
C/C=C/c1ccc([C@@H]2[C@H](CO)N(C(=O)NCCC)[C@H]2CNC(=O)C2CCC2)cc1	none (no result: HSF-1 act, HSF1 inhib, HSP90 inh, HIF act)
Cc1nc(NC(C)C)c2cnn(CCc3ccccc3)c2n1	HSF-1 act 54.1 (no result: ARNT-TACC3 inh)
O=C(Nc1ccc2c(c1)OCCO2)C(=S)NCc1ccccc1	HSF-1 act 68
CCCC1c2ccc(C)n2CCN1C(=O)Nc1ccc(F)cc1 (configuration not stated)	HSF1 inhib -65.9
O=C(COC(=O)Cc1c(Cl)cccc1Cl)Nc1ccc(OC(F)(F)F)cc1	HSF1 inhib -83.6
Cc1onc(-c2ccccc2)c1NC(=O)N(Cc1ccccc1)C(C)C	HIF act 55
COc1ccc(NC(=O)N(C)C[C@H]2Oc3ccc(NC(=O)CCCCCC(=O)Nc4ccccc4N)cc3CC(=O)N([C@H](C)CO)C[C@H]2C)cc1	none (no result: HSF-1 act, HSF1 inhib, HSP90 inh, HIF act)
CNC(=O)C[C@@H]1CC[C@@H]2[C@H](COc3ccc(NC(=O)C(C)C)cc3C(=O)N2C)O1	none (no result: HSF-1 act, HSF1 inhib, HSP90 inh, HIF act)
CN(C)C(=O)c1ccc(-c2ccc([C@H]3[C@@H](C#N)N(C(=O)Cc4ccccn4)[C@H]3CO)cc2)cc1	none (no result: HSF-1 act, HSF1 inhib, HSP90 inh, HIF act)
Cc1ccccc1-n1c(=O)n(Cc2ccc(C(=O)O)cc2)c(=O)c2[nH]cnc21	HIF act 37
COc1ccc(NC(=O)Nc2ccc3c(c2)CC(=O)N([C@H](C)CO)C[C@H](C)[C@@H](CN(C)CC2CC2)O3)cc1	none (no result: HSF-1 act, HSF1 inhib, HSP90 inh, HIF act)
COc1ccc(C=C2C(=O)c3ccccc3C2=O)cc1O	none
Oc1cc(NCc2ccc(Cl)cc2)cc2cccnc12	ARNT-TACC3 inh 37 (no result: HSF-1 act, HSF1 inhib, HSP90 inh, HIF act)
CC(C)CNC(=O)COCc1cc(-c2ccc3c(c2)OCO3)on1	none
C/C(=N\NC(=O)c1cccc(Br)c1)c1ccccn1	ARNT-TACC3 inh 45
C[C@@H]1CCCCO[C@H](CN(C)S(=O)(=O)c2ccc(F)cc2)[C@H](C)CN([C@H](C)CO)C(=O)c2cc(NC(=O)C3CCCCC3)ccc2O1	none (no result: HSF-1 act, HSF1 inhib, HSP90 inh, HIF act)
CCOC(=O)c1c(C)oc2c1c1c(c3ccccc32)OCN(CCCC(=O)O)C1	HSF-1 act 57
Clc1ccc(CNc2ncccn2)cc1	none
COc1ccc(N(CCCN2C(=O)c3cccc4cccc(c34)C2=O)C(=O)c2ccncc2)cc1	none
Cc1cc(C(=O)CSc2nnc(-c3ccccc3)o2)c(C)n1CC1COc2ccccc2O1 (configuration not stated)	HSP90 inh 16.5
COCCn1c(C)cc(C2=NNC(=Nc3ccc(OC)cc3)SC2)c1C	none
Cc1cc2cc(CN(Cc3cccs3)C(=S)NCc3ccco3)c(=O)[nH]c2cc1C	HSF-1 act 63
CN(C)c1ccc(C=c2c3cc(O)ccc3n3c2cc(-c2ccccc2)[n+]3C)cc1	ARNT-TACC3 inh 60 (no result: HSF-1 act, HSF1 inhib, HSP90 inh, HIF act)
CCOC(=O)C1=C(c2ccccc2)NC(SC)=C(C#N)C1c1ccco1 (configuration not stated)	HSF-1 act 51
CN1[C@@H]2Cn3c(ccc(-c4cccnc4)c3=O)[C@H]1[C@@H](C(=O)N1CCC(Cc3ccccc3)CC1)[C@@H]2CO	none (no result: HSF-1 act, HSF1 inhib, HSP90 inh, HIF act)
O=C(N/N=C1/CCc2ccccc21)C1CC1	none
O=C(Nc1nc(-c2nc3ccccc3s2)cs1)c1ccco1	none
COc1c(CC=C(C)C)cc(C2CC(=O)c3c(O)cc(O)cc3O2)cc1CC=C(C)C (configuration not stated)	HSF1 inhib -91 (no result: HSP90 inh)
O=C(Nc1ccc(Oc2ccccc2)cc1)C1CC1	none
CCN(CC)S(=O)(=O)c1ccc(N/N=C/c2ccc(O)cc2O)nc1	ARNT-TACC3 inh 46.1, HIF act 117.2
COc1ccccc1C(=O)Nc1ccc2c(c1)OC[C@H](C)N(C(C)=O)C[C@H](C)[C@H](OC)CN(C)C2=O	none (no result: HSF-1 act, HSF1 inhib, HSP90 inh, HIF act)
O=C(Nc1ccc2c(c1)OCO2)c1cc(-c2ccccc2Cl)on1	HSF-1 act 57
COc1ccc(C(=O)Oc2ccc(/C=N/O)cc2)cc1	HSF1 inhib -64
OCc1cc(Br)ccc1OCc1nc2ccccc2s1	HSF-1 act 71
Oc1ccc(CN2CCN(c3ccccc3)CC2)c2cccnc12	none
COc1ccc(NC(=O)C(=O)NNC(=O)C(C)Oc2ccc(Cl)cc2Cl)cc1 (configuration not stated)	none
COc1ccccc1NC(=O)c1ccc(S(=O)(=O)N(C)c2ccccc2OC)cc1	none (no result: HSF-1 act, HSF1 inhib, HSP90 inh, HIF act)
